# About 83,000 compounds went through this panel and 20% of them were active in at least one assay; those are over-represented in the sample as a whole.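 Activity criterion: percent growth below 10, measured after cells in 96-well plates were exposed to a single compound concentration for 48 hours.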 Unmarked numbers belong to inactive results. Activity calls are given as the source filed them.
# How the values were obtained:
# Test in all cases: NCI-60 one-dose screen, 48 h (100 = growth as untreated, 0 = no growth, -100 = all killed)
# Settings in all cases: 10 µM
# HCT-15 colon = test system: HCT-15 colon
# HT29 colon = test system: HT29 colon
# SNB-75 CNS = test system: SNB-75 CNS
# SNB-19 CNS = test system: SNB-19 CNS
# U251 CNS = test system: U251 CNS
# PC-3 prostate = test system: PC-3 prostate
# SK-MEL-5 melanoma = test system: SK-MEL-5 melanoma
# UACC-62 melanoma = test system: UACC-62 melanoma
# LOX IMVI melanoma = test system: LOX IMVI melanoma
# SK-MEL-28 melanoma = test system: SK-MEL-28 melanoma
# SK-MEL-2 melanoma = test system: SK-MEL-2 melanoma
# EKVX NSCLC = test system: EKVX NSCLC
# SN12C renal = test system: SN12C renal
# UO-31 renal = test system: UO-31 renal
# TK-10 renal = test system: TK-10 renal
# ACHN renal = test system: ACHN renal
# CAKI-1 renal = test system: CAKI-1 renal
# A498 renal = test system: A498 renal
# CCRF-CEM leukemia = test system: CCRF-CEM leukemia
# MOLT-4 leukemia = test system: MOLT-4 leukemia
Structure (SMILES),growth (HCT-15 colon),growth (HT29 colon),growth (SNB-75 CNS),growth (SNB-19 CNS),growth (U251 CNS),growth (PC-3 prostate),growth (SK-MEL-5 melanoma),growth (UACC-62 melanoma),growth (LOX IMVI melanoma),growth (SK-MEL-28 melanoma),growth (SK-MEL-2 melanoma),growth (EKVX NSCLC),growth (SN12C renal),growth (UO-31 renal),growth (TK-10 renal),growth (ACHN renal),growth (CAKI-1 renal),growth (A498 renal),growth (CCRF-CEM leukemia),growth (MOLT-4 leukemia)
CN(C)c1ccc(/C=C/c2nc3ccccc3c(=O)n2CC(=O)Nc2ccccc2)cc1,52.4%,63.6%,62.6%,62.9%,16.5%,67.5%,62%,43.7%,1.57% (active),35.6%,71.4%,63.6%,39%,54.3%,95%,18.8%,24.4%,70.5%,90%,79.5%
Cc1ccc(-c2nc(Nc3ccc(C)c(S(N)(=O)=O)c3)c3ccccc3n2)cc1,50.7%,43.1%,116%,91.4%,18.6%,43.9%,86.7%,87.8%,2.94% (active),113%,118%,81.1%,69%,85.9%,120%,64.1%,91%,106%,85.1%,71.5%
CN(C)c1nc(NCCNS(=O)(=O)c2ccc(C(=O)/C=C/c3ccccc3)cc2)nc(Nc2ccc(F)cc2)n1,-67.2% (active),-59.8% (active),87.3%,41.7%,-56.2% (active),16.4%,30.2%,26.5%,-100% (active),31.4%,81%,29.1%,-89% (active),18.2%,92.5%,12.7%,38.1%,61.1%,14.8%,8.21% (active)
N#Cc1c(Cl)nc(SCc2ccc(F)cc2)nc1-c1ccc(F)cc1,87%,66.6%,123%,98%,92.8%,91.1%,86.2%,86%,90.2%,104%,97.9%,89.1%,80.9%,87.1%,98.2%,99.5%,94.9%,115%,86.7%,80.6%
CN1C(=O)/C(=C/c2ccc3ncsc3c2)NC1=NC12CC3CC(CC(O)(C3)C1)C2,-7.12% (active),3.87% (active),25.9%,16.3%,16.4%,16.8%,-90.7% (active),-7.72% (active),-52.8% (active),-18.4% (active),-82.3% (active),12.3%,4.63% (active),-0.057% (active),39.2%,0.736% (active),8.2% (active),-10.5% (active),5.06% (active),4.59% (active)
O=C1NC(=NC23CC4CC(CC(C4)C2)C3)N/C1=C\c1ccc2ncccc2n1,-16.2% (active),-17.4% (active),-70.7% (active),-7.61% (active),5.17% (active),-0.602% (active),-68.3% (active),-64.4% (active),-42.6% (active),-30.2% (active),-94.8% (active),-22% (active),1.63% (active),-15.8% (active),9.19% (active),-13% (active),-13.4% (active),-28.3% (active),-9.82% (active),-10.9% (active)
OCCCNc1oc(-c2ccccc2)nc1[P+](c1ccccc1)(c1ccccc1)c1ccccc1,45.9%,6.51% (active),-2.93% (active),4.56% (active),13.7%,9.56% (active),-100% (active),-70.2% (active),-16.6% (active),7.68% (active),-34.1% (active),14.3%,-0.273% (active),69.8%,20.9%,51%,58.6%,22.5%,10.5%,6.77% (active)
CN1CCc2c(sc3ncnc(N/N=C/c4ccc5ccccc5c4)c23)C1,2.05% (active),20.4%,76.4%,74.2%,-4.86% (active),102%,97.9%,79.1%,9.53% (active),100%,103%,90.4%,72.4%,60.5%,110%,67.2%,78.2%,106%,40.6%,63.6%
O=C(Nc1cccc(C(F)(F)F)c1)c1cncc(C#Cc2cnc3cccnn23)c1,37.7%,49.4%,122%,82.7%,67.6%,35.3%,25.6%,35.4%,22.1%,63.2%,61.1%,54.7%,35.5%,30.4%,97.8%,55.2%,71.8%,171%,16.5%,24.3%
Nc1cc(-c2cccc(C(=O)NCc3ccc4c(c3)OCO4)c2)ccn1,95.8%,111%,86%,95.2%,92.2%,103%,91.7%,93.4%,89.5%,103%,105%,76.8%,104%,71.9%,103%,97%,92.3%,106%,98.9%,91.1%
COc1ccc(C(=O)/C=C/c2cc(F)cc(C(F)(F)F)c2)cc1S(N)(=O)=O,-77.9% (active),-68.3% (active),63.2%,-92.6% (active),-72.9% (active),-10.2% (active),3.71% (active),-55.5% (active),-91.3% (active),-68.4% (active),12.8%,7.02% (active),-69.1% (active),-92.7% (active),-12.4% (active),-100% (active),-85.7% (active),88.2%,4.86% (active),1.63% (active)
Cc1ccn2c(C(=O)c3ccc(Br)cc3)cc(-c3cc(-c4ccc(N(C)C)cc4)c(C#N)c(N)n3)c2c1,39.7%,34.6%,118%,67.8%,19.9%,64.4%,53.1%,76.7%,30.7%,51.1%,81.1%,68.2%,76.5%,63.3%,98.9%,71.5%,67.2%,91.9%,94.3%,94%
COc1ccc(-c2cc(-c3cc(C(=O)c4ccccc4)n4ccc(C)cc34)nc(N)c2C#N)cc1,78%,75%,91.5%,45.1%,45.4%,63.5%,67.7%,64.6%,51.3%,87.6%,84.8%,81.2%,70%,65%,92.4%,56.4%,69.9%,127%,98.3%,93.8%
